# Inconclusive results are not listed. Activity calls are given as the source filed them.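 Rule for the calls, unless noted: active = normalized viability below 100% at a tested concentration; inactive = the rest.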
# How the values were obtained:
# [1] = ovarian cancer cell viability with rucaparib, profiling panel, oncology-focused library, rucaparib conditional (AID 1508598); settings: patient-derived ovarian cancer cells, CellTiter-Glo viability, 144 h, stronger effect = lower value
# [2] = growth inhibition of DIPG glioma cells, dose response, cell-based, SU-DIPG-XVII, MIPE5.0, CellTiter-Glo, qHTS (AID 1347060; cut-off not given, nearly all actives have AC50 up to about 26 µM;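 note: cells exposed to compound for 48 hours before viability readout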); settings: SU-DIPG-XVII viability, CellTiter-Glo ATP luminescence
# [3] = growth inhibition of DIPG glioma cells, dose response, cell-based, JHH-DIPG-1, MIPE4.0, CellTiter-Glo, qHTS (AID 1347062; cut-off not given, nearly all actives have AC50 up to about 27 µM;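 for AC50: cells exposed to compound for two days before readout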); settings: JHH-DIPG-1 viability, CellTiter-Glo ATP luminescence
# [4] = growth inhibition of DIPG glioma cells, dose response, cell-based, SU-DIPG-IV, MIPE4.0, CellTiter-Glo, qHTS (AID 1347063; cut-off not given, nearly all actives have AC50 up to about 30 µM;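 note: compound exposure lasted 48 hours before the viability readout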); settings: SU-DIPG-IV viability, CellTiter-Glo ATP luminescence
# [5] = viability loss in pontine glioma line – cell-based, SU-DIPG-XXV, MIPE5.0, CellTiter-Glo, qHTS, dose response (AID 1347065; cut-off not given, nearly all actives have AC50 up to about 26 µM;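 note: cells exposed to compound for 48 hours before ATP readout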); settings: CellTiter-Glo ATP luminescence
# [6] = sensitizers of A549 cells to miR-34 induction, primary screen, imaging, A549 dox-inducible miR-34, nuclei and caspase counts (AID 1347080;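 active = compounds whose cell count with miR-34 switched on is under 0.7 times the count with it off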); settings: A549 miR-34 inducible, Hoechst nuclei count, 48 h
# [7] = survival rescue of mitochondrial mutant cells in low glucose, primary screen, MELAS cybrids, Rieske KO mouse fibroblasts, CellTiter-Glo (AID 1508586;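 active = mean z-score across replicates of 1.96 or higher in either the MELAS or the Rieske mutant cell line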;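 note: z relative to plate mean and SD of compound and empty wells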)
# [8] = LFS_MB_P medulloblastoma growth inhibition, cell-based, chromothripsis tumors, cisplatin or BGB combos (AID 1671449; in the data active = inhibition above about 80%;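 note: cells exposed for 96 hours; 0% = vehicle DMSO and 100% = killing by high DMSO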); settings: LFS_MB_P medulloblastoma cells
# [9] = HDN33 neuroblastoma growth inhibition, cell-based, chromothripsis tumors, cisplatin or BGB combos (AID 1671450; in the data active = inhibition above about 80%;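 note: cells exposed to compound for four days; 0% = vehicle DMSO and 100% = cell killing by high DMSO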); settings: HDN33 neuroblastoma cells, stronger effect = higher value
# [10] = ICB984 medulloblastoma cell growth inhibition, synergistic combos for chromothripsis tumors, cisplatin or BGB combos (AID 1671451; call rule not given here;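 note: cells exposed for 96 hours before readout; 0% = vehicle DMSO and 100% = killing by high DMSO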); settings: ICB984 medulloblastoma cells, drug combinations, stronger effect = higher value
# [11] = HTB85 osteosarcoma cell growth inhibition, synergistic combos for chromothripsis tumors, BGB or cisplatin IC20 combos (AID 1671453; in the data active = inhibition above about 80%;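 note: cells exposed for 96 hours before readout; 0% = vehicle DMSO and 100% = high DMSO killing control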); settings: HTB85 osteosarcoma cells, drug combinations, stronger effect = higher value
# [12] = MDA-MB-436 breast carcinoma cell growth inhibition, synergistic combos for chromothripsis tumors, BGB or cisplatin combos (AID 1671458; call rule not given here;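 note: cells exposed for 96 hours; 0% = vehicle DMSO and 100% = killing by high DMSO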); settings: MDA-MB-436 breast carcinoma growth inhibition, drug combinations, stronger effect = higher value
# [13] = growth inhibition of BT084 medulloblastoma cells, cell-based, ICGC_MB145, cisplatin and BGB IC40 combos (AID 1671461; in the data active = inhibition above about 80%;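 note: cells exposed to drugs for 96 hours; 0% = vehicle DMSO and 100% = high DMSO full killing control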); settings: drug combinations, stronger effect = higher value
# [14] = growth inhibition of RCMB18 medulloblastoma cells, cell-based, cisplatin and BGB IC40 combos (AID 1671462; in the data active = inhibition above about 80%;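 note: cells exposed to compound for four days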); settings: stronger effect = higher value
# [15] = SU-DIPG-XXV glioma cell viability, MIPE5.0 library, qHTS (AID 1347068; cut-off not given, nearly all actives have IC50 up to about 30 µM;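 note: cells exposed to compound for 48 hours before viability readout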)
# [16] = JHH-DIPG-1 glioma cell viability, MIPE5.0 library, CellTiter-Glo luminescence, qHTS (AID 1347067; cut-off not given, nearly all actives have AC50 up to about 26 µM;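 note: cells exposed to compound for 48 hours before readout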); settings: JHH-DIPG-1 glioma viability, CellTiter-Glo ATP luminescence
# [17] = growth inhibition of DIPG glioma cells, dose response, cell-based, SU-DIPG-XIII, MIPE5.0, CellTiter-Glo, qHTS (AID 1347064; cut-off not given, nearly all actives have AC50 up to about 23 µM;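 note: cells exposed to compound for 48 hours before the viability read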); settings: SU-DIPG-XIII viability, CellTiter-Glo ATP luminescence
# [18] = SU-DIPG-VI glioma cell viability, MIPE4.0 library, CellTiter-Glo luminescence, qHTS (AID 1347066; cut-off not given, nearly all actives have AC50 up to about 30 µM;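 note: cells exposed to compound for 48 hours before readout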); settings: CellTiter-Glo ATP luminescence
compound,measurement,setting,value
O=C(Nc1cn[nH]c1-c1nc2ccc(CN3CCOCC3)cc2[nH]1)NC1CC1,viability,"[1]; at 0.0781 µM, OCI-C5x cells, without rucaparib",108% (inactive)
same,viability,"[1]; at 0.0781 µM, OCI-P5x cells, with rucaparib 20 µM, 100% = cells with rucaparib alone",111% (inactive)
same,viability,"[1]; at 0.0781 µM, OCI-P5x cells, without rucaparib",76.9% (active)
same,viability,"[1]; at 0.313 µM, OCI-C5x cells, with rucaparib 10 µM, 100% = cells with rucaparib alone",89.8% (active)
same,viability,"[1]; at 0.313 µM, OCI-C5x cells, without rucaparib",104% (inactive)
same,viability,"[1]; at 0.313 µM, OCI-P5x cells, with rucaparib 20 µM, 100% = cells with rucaparib alone",109% (inactive)
same,viability,"[1]; at 0.313 µM, OCI-P5x cells, without rucaparib",66.7% (active)
same,viability,"[1]; at 1.25 µM, OCI-C5x cells, with rucaparib 10 µM, 100% = cells with rucaparib alone",36.1% (active)
same,viability,"[1]; at 1.25 µM, OCI-C5x cells, without rucaparib",48.8% (active)
same,viability,"[1]; at 1.25 µM, OCI-P5x cells, with rucaparib 20 µM, 100% = cells with rucaparib alone",118% (inactive)
same,viability,"[1]; at 1.25 µM, OCI-P5x cells, without rucaparib",53.2% (active)
same,viability,"[1]; at 5 µM, OCI-C5x cells, with rucaparib 10 µM, 100% = cells with rucaparib alone",26.8% (active)
same,viability,"[1]; at 5 µM, OCI-C5x cells, without rucaparib",18.2% (active)
same,viability,"[1]; at 5 µM, OCI-P5x cells, with rucaparib 20 µM, 100% = cells with rucaparib alone",39.6% (active)
same,viability,"[1]; at 5 µM, OCI-P5x cells, without rucaparib",18.8% (active)
CN(C)CCN1C(=O)c2cccc3cc(N)cc(c23)C1=O,AC50,[2],20.9 µM (active)
same,AC50,[3],23.5 µM (active)
same,AC50,[4],18.7 µM (active)
same,AC50,[5],18.6 µM (active)
same,fold change,"[6]; stronger effect = lower value, cell number ratio, induced over uninduced",1.2 (inactive)
same,fold change,[6]; measured here: relative caspase fold change +Dox/-Dox,0.74
same,cell count,"[6]; measured here: total cells with miR-34 induction, stronger effect = lower value",1750
same,cell count,[6]; measured here: total cells without miR-34 induction,1460
same,z-score,"[7]; MELAS cybrid survival, CellTiter-Glo 48 h, stronger effect = higher value",-0.14 (inactive)
same,z-score,"[7]; Rieske KO mouse fibroblast survival, CellTiter-Glo 72 h",-0.182
same,inhibition,"[8]; at 0.5 µM, stronger effect = higher value",-4.37% (inactive)
same,inhibition,"[8]; measured here: combination with BGB IC20, at 0.005 µM",-27.8%
same,inhibition,"[8]; measured here: combination with BGB IC40, at 0.005 µM",-17.6%
same,inhibition,"[8]; measured here: combination with BGB IC40, at 0.05 µM",-30.5%
same,inhibition,"[8]; measured here: combination with cisplatin, at 0.5 µM, stronger effect = higher value",-36.3%
same,inhibition,"[8]; measured here: combination with cisplatin, at 5 µM, stronger effect = higher value",4.24%
same,inhibition,"[9]; BGB combo, at 5 µM",41.4%
same,inhibition,[9]; at 0.5 µM,-23.5% (inactive)
same,inhibition,"[9]; cisplatin combo, at 5 µM",48.1%
same,inhibition,"[9]; measured here: with BGB IC20 combination, at 0.5 µM",-27.7%
same,inhibition,"[9]; measured here: with cisplatin IC20 combination, at 0.5 µM",-18.1%
same,inhibition,"[9]; single agent, at 5 µM",62.5%
same,inhibition,"[10]; BGB IC20 combo, at 0.005 µM",-11.5%
same,inhibition,"[10]; BGB IC40 combo, at 0.005 µM",-22.2%
same,inhibition,"[10]; BGB IC40 combo, at 0.05 µM",-11.5%
same,inhibition,[10]; at 0.5 µM,-22.6% (inactive)
same,inhibition,"[10]; cisplatin combo, at 0.05 µM",-15.5%
same,inhibition,"[10]; cisplatin combo, at 0.5 µM",-16.6%
same,inhibition,"[10]; cisplatin combo, at 5 µM",-25.7%
same,inhibition,"[10]; measured here: 5 uM single agent, at 5 µM",-8.29%
same,inhibition,[11]; at 0.5 µM,-12.9% (inactive)
same,inhibition,"[11]; measured here: with BGB IC20, at 0.5 µM",-26.5%
same,inhibition,"[11]; measured here: with BGB IC20, at 5 µM",10.3%
same,inhibition,"[11]; measured here: with cisplatin IC20, at 0.5 µM",-16.4%
same,inhibition,"[11]; measured here: with cisplatin IC20, at 5 µM",6%
same,inhibition,"[11]; single agent, at 5 µM",33.7%
same,inhibition,[12]; at 0.5 µM,-8.14% (inactive)
same,inhibition,"[12]; measured here: BGB combination, at 0.5 µM",-8.98%
same,inhibition,"[12]; measured here: BGB combination, at 5 µM",10.1%
same,inhibition,"[12]; measured here: cisplatin combination, at 0.5 µM",-20.8%
same,inhibition,"[12]; measured here: cisplatin combination, at 5 µM",21.8%
same,inhibition,[13]; at 0.5 µM,-6.16% (inactive)
same,inhibition,"[13]; cisplatin combination, at 0.5 µM",-21.8%
same,inhibition,"[13]; cisplatin combination, at 5 µM",-12.3%
same,inhibition,"[13]; measured here: BGB IC40 combination 0.05 uM, at 0.05 µM",-42.3%
same,inhibition,"[13]; single agent, at 5 µM",-40.8%
same,inhibition,[14]; at 0.5 µM,-2.53% (inactive)
same,inhibition,"[14]; cisplatin combo, at 5 µM",-21%
same,inhibition,"[14]; measured here: BGB IC40 combination, at 0.05 µM",-28.2%
same,inhibition,"[14]; measured here: combination with cisplatin, at 0.5 µM",2.14%
same,inhibition,"[14]; single agent, at 5 µM",-32.9%
COc1cc2c(NC3CCN(C(C)C)CC3)nc(C3CCCCC3)nc2cc1OCCCN1CCCC1,AC50,[2],23.5 µM (active)
same,AC50,[3],8.33 µM (active)
same,AC50,[4],18.7 µM (active)
same,AC50,[5],20.9 µM (active)
same,IC50,[15],23.5 µM (active)
CCOC(CN1C(=O)[C@](CC(=O)Nc2ccc(C)cc2)(NC(=O)Nc2ccc(C)cc2)c2ccccc21)OCC,AC50,[2],23.5 µM (active)
same,outcome,[3],inactive
same,AC50,[4],14.8 µM (active)
same,AC50,[5],18.6 µM (active)
same,AC50,[16],20.9 µM (active)
same,IC50,[15],23.5 µM (active)
CC(C)c1cnn2c(NCc3ccccc3)cc(N[C@@H](CO)[C@H](O)CO)nc12,AC50,[2],0.263 µM (active)
same,AC50,[3],0.418 µM (active)
same,AC50,[4],0.187 µM (active)
same,AC50,[5],0.235 µM (active)
same,AC50,[16],0.417 µM (active)
same,IC50,[15],0.468 µM (active)
CC/C(=C(/c1ccc(O)cc1)c1ccc(OCCNC)cc1)c1ccccc1,AC50,[2],2.63 µM (active)
same,AC50,[3],23.5 µM (active)
same,AC50,[17],9.34 µM (active)
same,AC50,[5],3.32 µM (active)
same,AC50,[18],26.4 µM (active)

# Reference: PubChem BioAssay
